The results in this text go back to PubChem BioAssay (NCATS).

The structures appear in SMILES notation. Records with an inconclusive call do not appear. A call without a number means that no potency is given here. The source made the active and inactive calls. The call rests on the fitted dose curve; in most records, active means well fitted curve in the direction sought with a large enough effect; inconclusive means small, poorly fitted or top-dose-only effect, or another doubt; inactive means no such curve, though single readings can be large; an effect the other way counts as inactive or inconclusive.

A short description of experiment [1]: qHTS to identify inhibitors of the type 1 interferon - major histocompatibility complex class I in skeletal muscle: primary screen against the NCATS Pharmaceutical Collection (AID 1347407).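 Further: luminescence of HiBiT knocked into endogenous HLA-B as interferon-induced MHC class I level.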 Further: potency means the concentration at half of the fitted maximal effect. The procedure, abridged: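 HLA-B HiBiT myoblasts, dexamethasone-free growth medium + 4 ng/ml IFN-b; compounds pinned 1 h after seeding, […] from 46 uM; 24 h, 37 C, 5% CO2; lytic HiBiT detection, 10 min RT, luminescence.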

Experiment [2] deals with Protein phosphatase 1D (Homo sapiens) (UniProt O15297). Description: RapidFire Mass Spectrometry qHTS Assay for Modulators of WT P53-Induced Phosphatase 1 (WIP1) (AID 1347424).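 Further: amount of dephosphorylated VEPPL-S-QETFS peptide product formed by WIP1; series mostly up to about 63 µM.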 Summed up: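 10 nM WIP1 preincubated with compounds 1 hr at room temperature in pH 7.5 Tris buffer with 30 mM MgCl2, 1 mM TCEP; 2 uM VEPPL-pS-QETFS phosphopeptide for 5 min, formic acid quench; dephosphorylated product quantified by RapidFire MS against labelled standard.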
For orientation: In qHTS, concentration-response curves come from the screen itself.

For experiment [3] the target is unchanged. Description: Rhodamine-PBP qHTS Assay for Modulators of WT P53-Induced Phosphatase 1 (WIP1) (AID 1347425). The procedure, abridged: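 Steps: enzyme with Rh-PBP sensor and compounds, room-temperature incubation of 1 hr, baseline read, addition of VEPPL-pS-QETFS (10 uM final), kinetic fluorescence reads at 525/598 nm. Activity equals final minus baseline signal.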

Experiment [4] is described as follows: Primary qHTS for inhibitors of La Crosse Virus (LACV) - induced cell death in SH-SY5Y cells (AID 1508616).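 Further: top concentration of the series differs between compounds; higher means more rescue of cells from virus-induced death.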 Summed up: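 SH-SY5Y cells (6000/well) plated 24 h, then given compounds by pin transfer and LACV at 0.01 MOI for 6 days at 37C. Viability measured by ATPLite luminescence, normalized to infected DMSO and uninfected DMSO.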

Chain of Protein phosphatase 1D (Homo sapiens) (O15297 whole entry, looked up): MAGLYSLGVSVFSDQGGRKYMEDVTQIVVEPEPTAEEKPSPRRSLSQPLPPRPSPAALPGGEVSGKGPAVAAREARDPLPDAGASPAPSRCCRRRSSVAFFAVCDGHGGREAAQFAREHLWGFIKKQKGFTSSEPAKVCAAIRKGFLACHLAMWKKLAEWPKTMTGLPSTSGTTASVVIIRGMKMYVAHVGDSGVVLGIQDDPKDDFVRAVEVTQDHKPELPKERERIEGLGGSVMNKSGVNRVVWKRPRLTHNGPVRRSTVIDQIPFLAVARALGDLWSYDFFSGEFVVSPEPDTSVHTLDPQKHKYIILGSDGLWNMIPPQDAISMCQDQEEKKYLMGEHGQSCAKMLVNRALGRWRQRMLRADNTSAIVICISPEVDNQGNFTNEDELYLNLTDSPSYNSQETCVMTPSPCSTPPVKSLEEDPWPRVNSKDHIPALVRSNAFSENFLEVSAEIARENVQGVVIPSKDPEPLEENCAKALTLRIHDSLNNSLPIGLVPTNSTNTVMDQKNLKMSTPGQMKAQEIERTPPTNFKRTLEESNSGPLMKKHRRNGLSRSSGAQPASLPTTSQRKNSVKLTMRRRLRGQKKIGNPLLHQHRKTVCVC

For `CCN1C(=O)c2ccccc2C1Nc1ccc(OCCN2CCCCC2)cc1` (stereo not given), the Potency result in experiment [1] and in experiment [2] was “inactive” in each case. The result in experiment [3] and in experiment [4] was inactive.

`CN1C(=O)c2ccccc2C1=O`: the Potency entry in experiment [1] and in experiment [2] was “inactive” each time. Besides, the outcome in experiment [3] and in experiment [4] was inactive.

For `NS(=O)(=O)c1ccc(N2CCCCS2(=O)=O)cc1`, the Potency entry in experiment [1] and in experiment [2] was “inactive” in each case. Also, the molecule was classed as inactive in experiment [3] and in experiment [4].

For `C/C(=C(/OCCOc1ccc(Cl)cc1)c1ccc(Cl)cc1Cl)n1ccnc1`, the Potency result in experiment [1] and in experiment [2] was “inactive” throughout. Besides, the outcome in experiment [3] and in experiment [4] was inactive.

For the molecule `CN(C)CCOC(c1ccccc1)c1ccc(Br)cc1` (stereo not given), the Potency result in experiment [1] and in experiment [2] was “inactive” each time. Moreover, the molecule was called inactive in experiment [3] and in experiment [4].

As to `CCCC(=O)O[C@]1(C(=O)CCl)[C@@H](C)C[C@H]2[C@@H]3CCC4=CC(=O)C=C[C@]4(C)[C@@]3(F)C(=O)C[C@@]21C`, the Potency entry in experiment [1] and in experiment [2] was “inactive” each time. Also, the outcome in experiment [3] and in experiment [4] was inactive.

As for `O=S(=O)(O)c1ccc2nc(-c3ccccc3)[nH]c2c1`, the Potency result in experiment [1] and in experiment [2] was “inactive” throughout. Also, the result in experiment [3] and in experiment [4] was inactive.

As for `O=C1[C@@H]2[C@H]3CC[C@H](C3)[C@@H]2C(=O)N1CCCCN1CCN(c2ncccn2)CC1`, the Potency entry in experiment [1] and in experiment [2] was “inactive” each time. For the same molecule, the molecule was called inactive in experiment [3] and in experiment [4].

In the case of `CC(=O)Nc1ccc(S(=O)(=O)Nc2cc(C)on2)cc1`, the Potency entry in experiment [1] and in experiment [2] was “inactive” each time. The molecule was classed as inactive in experiment [3] and in experiment [4].

For `CC(=O)OC/C=C(C)/C=C/C=C(C)/C=C/C1=C(C)CCCC1(C)C`, the Potency result in experiment [1] and in experiment [2] was “inactive” in each case. Moreover, the result in experiment [3] and in experiment [4] was inactive.

On to `Cc1sccc1Br`, for which the Potency entry in experiment [1] and in experiment [2] was “inactive” each time. In addition, the molecule was called inactive in experiment [3] and in experiment [4].

As for `O=C1CC(c2ccc(Cl)cc2)CC(=O)N1`, the Potency result in experiment [1] and in experiment [2] was “inactive” each time. Also, the molecule was classed as inactive in experiment [3] and in experiment [4].

Consider `CN1[C@@H]2CC[C@H]1CC(NC(=O)n1c(=O)[nH]c3ccccc31)C2` (stereo not given in full), for which the Potency result in experiment [1] and in experiment [2] was “inactive” in each case. Moreover, the call in experiment [3] and in experiment [4] was inactive.

As to `CC[C@@]1(O)C(=O)OCc2c1cc1n(c2=O)Cc2c-1nc1ccccc1c2/C=N/OC(C)(C)C`, in experiment [1], the Potency is 745 nM (active). In experiment [2], the Potency entry was “inactive”. In addition, the molecule was called inactive in experiment [3] and in experiment [4].

As to `CC[N+]1(CC)CCC(=C(c2ccccc2)c2ccccc2)C1C` (stereo not given), the Potency result in experiment [1] and in experiment [2] was “inactive” in each case. Further, the result in experiment [3] and in experiment [4] was inactive.

For `Cc1cc(CCCOc2c(C)cc(-c3noc(C(F)(F)F)n3)cc2C)on1`, the Potency entry in experiment [1] and in experiment [2] was “inactive” in each case. The result in experiment [3] and in experiment [4] was inactive.

`Cc1cccc(OCC(O)CNC(C)(C)C)c1C` (stereo not given): the Potency entry in experiment [1] and in experiment [2] was “inactive” throughout. Also, the outcome in experiment [3] and in experiment [4] was inactive.

For `O=C(O)/C=C(\CC(=O)O)C(=O)O`, the Potency result in experiment [1] and in experiment [2] was “inactive” in each case. For the same molecule, the outcome in experiment [3] and in experiment [4] was inactive.

With `CC1CCCCN1CCCOC(=O)c1ccc(OC2CCCCC2)cc1` (stereo not given), the Potency result in experiment [1] and in experiment [2] was “inactive” throughout. Besides, the molecule was classed as inactive in experiment [3] and in experiment [4].

Turning to `CC(C)(C)C(=O)OCOC(=O)C1N2C(=O)CC2S(=O)(=O)C1(C)C` (stereo not given), the Potency result in experiment [1] and in experiment [2] was “inactive” throughout. Also, the result in experiment [3] and in experiment [4] was inactive.

On to `CCCC(=O)Nc1ccc(O)c(C(C)=O)c1`, for which the Potency result in experiment [1] and in experiment [2] was “inactive” each time. Besides, the call in experiment [3] and in experiment [4] was inactive.

Take `CC(C)(C)c1nnc(NS(=O)(=O)c2ccccc2)s1`: the Potency result in experiment [1] and in experiment [2] was “inactive” each time. Moreover, the result in experiment [3] and in experiment [4] was inactive.

Regarding `CC(=O)O[C@@H]1CC2C3CCc4cc(OC(=O)c5ccccc5)ccc4C3CCC2(C)[C@H]1OC(C)=O` (stereo not given in full), the Potency result in experiment [1] and in experiment [2] was “inactive” each time. For the same molecule, the molecule was called inactive in experiment [3] and in experiment [4].

In the case of `Nc1c(NC/C=C\COc2cc(CN3CCCCC3)ccn2)c(=O)c1=O`, the Potency result in experiment [1] and in experiment [2] was “inactive” each time. The result in experiment [3] and in experiment [4] was inactive.

With `Brc1ccccc1-c1ccccc1`, the Potency entry in experiment [1] and in experiment [2] was “inactive” each time. Besides, the result in experiment [3] and in experiment [4] was inactive.

For the molecule `CC(=O)c1ccc(O)c(C(N)=O)c1`, the Potency result in experiment [1] and in experiment [2] was “inactive” in each case. In addition, the molecule was classed as inactive in experiment [3] and in experiment [4].

Take `Nc1c(I)cc(I)c(C(=O)N(CCC(=O)O)c2ccccc2)c1I`: the Potency entry in experiment [1] and in experiment [2] was “inactive” in each case. Further, the outcome in experiment [3] and in experiment [4] was inactive.

Turning to `CC(NC(CCc1ccccc1)C(=O)O)C(=O)N1C(=O)N(C)CC1C(=O)O` (stereo not given), the Potency result in experiment [1] and in experiment [2] was “inactive” each time. Moreover, the outcome in experiment [3] and in experiment [4] was inactive.

As for `CN(C)CCN1CCN(c2cccc(Cl)c2)C1=O`, the Potency result in experiment [1] and in experiment [2] was “inactive” throughout. Also, the molecule was called inactive in experiment [3] and in experiment [4].

Consider `COc1cc2nc(Cl)nc(N)c2cc1OC`, for which the Potency result in experiment [1] and in experiment [2] was “inactive” in each case. In addition, the molecule was classed as inactive in experiment [3] and in experiment [4].

`C[C@@H]1C[C@H]2[C@@H]3CCC4=CC(=O)C=C[C@]4(C)[C@@]3(F)[C@@H](O)C[C@]2(C)[C@@]1(O)C(=O)COC(=O)c1ccncc1`: the Potency result in experiment [1] and in experiment [2] was “inactive” in each case. Moreover, the outcome in experiment [3] and in experiment [4] was inactive.

Take `O=C(CCC1CCN(Cc2ccccc2)CC1)c1ccc2c(c1)NCCCC2`: the Potency result in experiment [1] and in experiment [2] was “inactive” in each case. Moreover, the call in experiment [3] and in experiment [4] was inactive.

Turning to `Nc1ccc(C(=O)N2CC3CC(CN(Cc4ccccc4)C3)C2)cc1`, the Potency entry in experiment [1] and in experiment [2] was “inactive” each time. Besides, the molecule was classed as inactive in experiment [3] and in experiment [4].

With `CO[C@@]1(NC(=O)CSC[C@@H](N)C(=O)O)C(=O)N2C(C(=O)O)=C(CSc3nnnn3C)CS[C@@H]21`, the Potency result in experiment [1] and in experiment [2] was “inactive” in each case. Further, the outcome in experiment [3] and in experiment [4] was inactive.

For `Nc1nc(=O)n([C@@H]2O[C@H](CO)[C@@H](O)[C@@H]2F)cc1I`, the Potency result in experiment [1] and in experiment [2] was “inactive” in each case. For the same molecule, the molecule was called inactive in experiment [3] and in experiment [4].

`CC(C(=O)O)c1ccc(/C=C2\CCCCC2=O)cc1` (stereo not given): the Potency entry in experiment [1] and in experiment [2] was “inactive” throughout. The outcome in experiment [3] and in experiment [4] was inactive.

In the case of `Nc1ncnc2nc[nH]c12`, the Potency entry in experiment [1] and in experiment [2] was “inactive” each time. Moreover, the outcome in experiment [3] and in experiment [4] was inactive.

With `C=CCOc1cc(Cl)ccc1C(=O)NCCN(CC)CC`, the Potency result in experiment [1] and in experiment [2] was “inactive” each time. Besides, the result in experiment [3] and in experiment [4] was inactive.

For the molecule `O=C(CCCl)NCc1ccccc1`, the Potency result in experiment [1] and in experiment [2] was “inactive” throughout. For the same molecule, the molecule was classed as inactive in experiment [3] and in experiment [4].

Turning to `Cc1ccc(Cl)c(OCC(O)CNC(C)(C)C)c1` (stereo not given), the Potency entry in experiment [1] and in experiment [2] was “inactive” in each case. Further, the call in experiment [3] and in experiment [4] was inactive.

Regarding `Cc1coc2ccccc2c1=O`, the Potency result in experiment [1] and in experiment [2] was “inactive” throughout. In addition, the result in experiment [3] and in experiment [4] was inactive.

Take `CC(=O)Nc1c(I)c(NC(C)=O)c(I)c(C(=O)O)c1I`: the Potency entry in experiment [1] and in experiment [2] was “inactive” in each case. Moreover, the outcome in experiment [3] and in experiment [4] was inactive.

Take `CCCCN(CCN(CCCC)C(=O)N1CCOCC1)C(=O)N1CCOCC1`: the Potency result in experiment [1] and in experiment [2] was “inactive” throughout. Moreover, the result in experiment [3] and in experiment [4] was inactive.

In the case of `Cc1ncc([N+](=O)[O-])n1C`, the Potency result in experiment [1] and in experiment [2] was “inactive” each time. For the same molecule, the molecule was classed as inactive in experiment [3] and in experiment [4].

As for `Clc1ccc2c(c1)Nc1ccccc1S2`, the Potency entry in experiment [1] and in experiment [2] was “inactive” throughout. For the same molecule, the molecule was classed as inactive in experiment [3] and in experiment [4].
